Compounds without any hit were thinned out: in the full panel of roughly 79,000, 15% have a hit. Unmarked numbers belong to inactive results. Cut-off read from the data, not from the text of the source: active = growth inhibition above about 70%; inactive = the rest. Where a SMILES comes first, the peptide text is derived from it. The star is where a group is joined. Cbz = O=C(OCc1ccccc1)*

This test is described as follows: NCI Yeast Anticancer Drug Screen. Data for the sgs1 mgt1 strain (AID 161).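 Note: 0% = growth of cultures given vehicle only.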 The settings on record: S. cerevisiae sgs1 mgt1 strain, at 50.0 µM, stronger effect = higher value. In outline:
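Genetically altered yeast, compound exposure, growth inhibition relative to vehicle.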
Consider `O=CC1CCCO1` (stereo not drawn), for which the growth inhibition is 15.2%.
Consider `CSc1ccc(OC(=O)Nc2cc([N+](=O)[O-])ccc2F)cc1C`, for which the growth inhibition was 16%.
As to `O=S1(=O)CCC(Br)c2ccccc21` (stereo not drawn), the growth inhibition was 0.4%.
Turning to `CNC(=S)Nc1ccccc1`, the growth inhibition was 3.55%.
As to `N#Cc1[nH]nc2nc[nH]c(=O)c12`, the growth inhibition was -10.8%.
On to `CCN(CCO)CC(O)Cn1cnc2c(N)ncnc21` (stereo not drawn), for which the growth inhibition is -18.1%.
As for `O=c1[nH]c2cc3ccccc3cc2c2ccccc12`, the figure is 0.8%; as for `O=C(NCc1ccc(Cl)c(Cl)c1)Nc1ccccc1F`, 6.1%.
Next, `C(=NCCSSCCN=Cc1ccccc1)c1ccccc1`: 18.6%; `Cc1nc(Cc2ccc(O)c(O)c2)c(C)o1`: 3.95%; `COC(=O)C(NC(=O)C(C)NC(=O)C1CCCN1C(=O)CNC(=O)C(CO)NC(=O)C(NC(=O)OCc1ccccc1)C(C)O)C(C)O` (stereo not drawn) (Cbz-TSGPAT-OMe; configuration not given here): -4.7%.
Consider `Nc1nc2ncc(CCCNc3ccc(C(=O)NC(CCC(=O)O)C(=O)O)cc3)nc2c(=O)[nH]1` (stereo not drawn), for which the growth inhibition was 8.3%.
Turning to `CC(C)N(C=C(C#N)C#N)C(C)C`, the growth inhibition was -0.4%.
`COc1ccc(OC)c(CCCCC(N)=O)c1`: the growth inhibition was 7.3%.
For the compound `O=CC(=O)c1ccccc1O`, the growth inhibition was 44.9%.
Take `COc1ccc(C(CC(=O)O)c2ccc(OC)cc2OC)cc1` (stereo not drawn): the growth inhibition is 11.8%.
As for `CC(COC(=O)c1ccc(N)cc1)NC1CCCCC1` (stereo not drawn), the growth inhibition was 19.6%.
As to `CC(=O)O[C@@H]1[C@H]2[C@@H](OC(=O)c3ccccc3)[C@@H](C)C[C@]2(O)[C@H](OC(C)=O)[C@@]2(C)[C@@H]3C[C@@](C)(OC(C)=O)C[C@@H](OC(C)=O)[C@@]3(OC(C)=O)C[C@@]12C`, the growth inhibition was -3.8%.

(Values after PubChem BioAssay (NCI).)
